This is an account of results in PubChem BioAssay (NCI).

About 83,000 compounds went through this panel and 20% of them were active in at least one assay; those are over-represented in the sample as a whole.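 Cell lines were cultured in 96-well plates, exposed to a single compound concentration, and assessed for percent growth 48 hours later.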 A number with no mark means an inactive call. Activity calls are given as the source filed them.

For the test, the system named is SK-OV-3 ovarian. The experiment in a line: NCI-60 one-dose screen, 48 h (100 = growth as untreated, 0 = no growth, -100 = all killed). As to conditions: 10 µM unless noted. On the procedure:
Growth inhibition of the SK-OV-3 human tumor cell line is measured as a screen for anti-cancer activity. Cells are grown in 96 well plates and exposed to the test compound for 48 hours. Compounds are tested at a single concentration, which is 10^-5 M for most compounds. The reported endpoint is percent growth (GI% or GIPRCNT), where numbers from 0 - 100% represent growth inhibition, and numbers from -100% - 0 represent cell death. For example, a value of 40 represents 60% growth inhibition. A value of 0 means no net growth occurred over the course of the experiment. A value of -40 indicates 40% of cells at the beginning of the experiment died by the end of the experiment. A value of -100 means all cells are dead at the end of the experiment.
NCI-60 Human Tumor Cell Lines Screen was performed using the standard one-dose NCI protocol, which is described in more detail at https://dtp.cancer.gov/discovery_development/nci-60/default.htm.
Compounds with GIPRCNT values below 10 were considered active. Activity score was based on GIPRCNT using the following formula: […]
Score is 0 for GIPRCNT values of 100 or above, 50 for GIPRCNT values of 0, and 100 for GIPRCNT values of -100.
`COc1ccc2c(c1)c(-c1nonc1-c1cn(C)c3ccc(OC)cc13)cn2C`: the growth is 48.2%.
In the case of `COc1ccc(/C=C/C(=O)c2cc3c(N)c(C(=O)Nc4ccccc4C)sc3nc2C)cc1`, the growth is 21.2%.
For the compound `COc1ccc(C2C(C#N)=C(N)Oc3c2sc2c(Br)cccc32)cc1` (stereo not given), the growth is 35.2%.
With `CC(C)CN1CC(C(=O)Nc2ccc3c(c2)-c2ccccc2C3)CC1=O` (stereo not given) the figure was 74.6% [50 µM]; with `CCN(CCO)CC(C)Nc1ccc([N+](=O)[O-])c2sc3ccccc3c(=O)c12` (stereo not given), 45.6%; with `CC1(C)CC[C@]2(C(=O)O)CC[C@]3(C)C(=CC[C@@H]4[C@@]5(C)C[C@@H](Cc6cn([C@@H]7O[C@H](CO)[C@@H](O)[C@H](O)[C@H]7O)nn6)[C@H](O)C(C)(C)[C@@H]5CC[C@]43C)[C@@H]2C1`, 89%.
The figure for `Cn1ncc2ccc(-c3nc(-c4ccccc4)[nH]c3-c3n[nH]c(=O)n3C3CC3)cc21` is 94.5%; for `CCCCCCC(=O)Nc1ncc(Cc2ccc(C)cc2)s1` it is 31.8%; for `CC(CN)[C@@H]1CC[C@]2(CO)CC[C@]3(C)[C@H](CC[C@@H]4[C@@]5(C)CCC(N)C(C)(C)[C@@H]5CC[C@]43C)[C@@H]12` (stereo not given in full) it is 103%.
For the compound `CN1CCCc2cc(/C=C3/SC(=S)N(CCc4ccc(O)cc4)C3=O)ccc21`, the growth was 111%.
`COc1ccc(Cc2cnc(NC(=O)c3sc4ccccc4c3Cl)s2)cc1`: the growth is 33.9%.
On to `CC(C)[C@@]12C[C@@H](OC(=O)COC(=O)c3ccccc3)[C@@](C)(O1)[C@@H]1CC[C@@H](C)[C@H]1[C@@H]2OC(=O)/C=C/c1ccccc1`, for which the growth was 88.1%.
On to `COc1cc(C(=O)c2c(-c3ccccc3)oc3c(OC)cccc23)cc(OC)c1O`, for which the growth was 45.1%.
`O=C1/C=C/[C@@H](O)[C@@H]2C[C@@H](O)C[C@H]2/C=C/CCC[C@H](CCOCc2ccccc2)O1`: the growth is 31.3%.
`c1ccc(CCc2ccccc2-c2cc(-c3ccccc3)on2)cc1`: the growth was 83.1%.
In the case of `CCN(CC)CCCNCc1cc(-c2ccccc2)nc2cc(Cl)ccc12`, the growth is 75.6%.
The figure for `O=C(/C=C/C12c3ccccc3C(c3ccccc31)C1C(=O)NC(=O)C12)c1ccccn1` (stereo not given) is 5.83% (active); for `Cn1c(O)c(C(/C=C/c2ccccc2)=Nc2ccccc2N)c(=O)n(C)c1=O` it is 110%.
Take `N=c1c2c(=N)n3c(nc2nc2n1-c1ccccc1Sc1ccccc1-2)sc1cc(Cl)ccc13`: the growth is 49.6%.
Regarding `COc1cccc(C(=O)OCC(O)C(=O)NC23CC4CC(CC(C4)C2)C3)c1` (stereo not given), the growth is 99.5%.
`COc1ccccc1-n1c(-c2cc(O)ccc2C)cn2c3c(=O)[nH]c(=O)n(C)c3nc12`: the growth is 47.4%.
As to `CCNCc1ccc(O)c2ncccc12`, the growth is 27.9%.
With `COC(=O)c1nc(-c2ccccc2)oc1S(=O)(=O)N1CCC(C(N)=O)CC1` the figure was 101%.
As for `CCCCCCCCCCCCCCCCOC(=O)c1c(C)[nH]c(/C=C2\N=C(c3ccc[nH]3)C=C2OC)c1C`, the growth was 70.4%.
Take `CCCCCn1sc(=O)n(Cc2ccc(CNC(=O)OCc3ccc4c(Cl)cc(Cl)c(O)c4n3)cc2)c1=O`: the growth is 96%.
Consider `N#CCC1=NC(c2cccs2)=Nc2ccccc2S1`, for which the growth is 76.4%.
With `Cc1cc(N2CCCCC2)nc(N2CCN(CC(=O)Nc3ccc4c(ccn4Cc4ccccc4)c3)CC2)n1`, the growth is 62.3%.
For the compound `Fc1ccc2c(c1)c(-c1nc(-c3c[nH]c4ncccc34)cs1)cn2CCCN1CCOCC1`, the growth is 81.6%.
For `CCn1cc(CNc2ccc(C(=O)Nc3cc4cc(OC)c(OC)cc4c(C)n3)cc2)c(C)n1`, the growth is 86.8%.
The figure for `CC[C@H](C)[C@H](NC(=O)[C@H](CCCNC(=N)N)NC(=O)[C@H](Cc1c[nH]c2ccccc12)NC(=O)[C@@H](NC(=O)[C@H](CCCCN)NC(=O)[C@H](CCCCN)NC(=O)[C@@H](NC(=O)[C@@H](NC(=O)[C@@H](NC(=O)[C@H](CCCCN)NC(=O)[C@H](Cc1ccccc1)NC(=O)[C@H](CCCCN)NC(=O)[C@H](CCCCN)NC(=O)[C@H](Cc1ccccc1)NC(=O)[C@@H](NC(=O)[C@@H](N)CCCCN)[C@@H](C)CC)[C@@H](C)O)[C@@H](C)CC)[C@@H](C)CC)C(C)C)C(=O)N[C@@H](Cc1ccccc1)C(=O)NCC(=O)N[C@@H](CCCNC(=N)N)C(=O)N[C@@H](Cc1ccccc1)C(N)=O` is 13.9%; for `Nc1ncnc2c1c(-c1ccc(Oc3ccccc3)cc1)nn2CC1SSCC1O` (stereo not given) it is 44.3%; for `CNCc1cccc2c1OCCOCCN(C)C(=O)CN(C)S(=O)(=O)c1ccc(cc1)-c1cnc(N)c(n1)C(=O)N2` it is 8.28% (active).
With `CN1CCN(c2ccc3c(c2)nc(NNC(=O)c2cnccn2)c2cccn23)CC1` the figure was 32.5%; with `CCCCCCOC(=O)CC1=C(C)/C(=C/c2[nH]c(-c3ccc[nH]3)cc2OC)N=C1C`, -34.5% (active).
As for `CCOC(=O)c1c(NC(=O)c2ccc(C(C)(C)C)cc2)sc2cc(O)ccc12`, the growth was 109%.
For the compound `CN(C)c1ccc(/C=C2/C=C(c3ccccc3)OC2=O)cc1`, the growth was 93.9%.
With `O=C(N/N=C/c1ccc(Cl)cc1Cl)c1ccc2nc(-c3ccc(Cl)cc3)[nH]c2c1` the figure was 49.8%; with `Cc1ncc(C(=O)Nc2ccc(CN3CCN(C)CC3)c(C(F)(F)F)c2)cc1C#Cc1cnc(N)c2ccncc12`, -34.7% (active).
Regarding `NNC(=S)N/N=C/c1ccccn1`, the growth is 24.3%.
`O=C1Nc2ccc(F)cc2/C1=N/c1nnc(Sc2ccccc2)s1`: the growth is 97.1%.
